Where “and” joins values, the source holds several entries; their conditions need not be identical. Equal entries are not always repeated. Inconclusive results are not listed. Some structures have more than one record in an assay (separate samples or runs), and their calls can disagree. Calls of active or inactive are those of the source. Unless noted, calls follow the shape of the dose curve; as a rule, active = well fitted curve in the direction sought with a large enough effect in the repeat runs; inconclusive = weak or mixed curves; inactive = no such curve, though single readings can be large; an effect the other way counts as inactive or inconclusive.

Assay [1] can be described thus: qHTS assay for small molecule agonists of the p53 signaling pathway (AID 651631; calls by dose curve; also: nearly all actives have a fitted effect of over 15% in size). The essentials:
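p53RE-bla HCT-116 cells; compounds 16 h, 37 °C; LiveBLAzer B/G FRET substrate 2 h RT; fluorescence intensity read-out, qHTS format.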

A short description of assay [2]: qHTS assay for small molecules that induce genotoxicity in human embryonic kidney cells expressing luciferase-tagged ATAD5 (AID 651632). Also: nearly all actives have a fitted effect of over 15% in size. The essentials: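 Luminescent reporter readout, HEK293T ATAD5-luc line: 16 hr drug exposure (37C, 5% CO2) followed by Amplite, 30 min RT.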
A general note: In qHTS, concentration-response curves come from the screen itself.

A short description of assay [3]: qHTS assay for small molecule agonists of the p53 signaling pathway - cell viability (AID 651633; calls by dose curve;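 also: p53RE-bla HCT reporter cells with a stable beta-lactamase p53 reporter; series mostly up to about 83 µM; nearly all actives have a fitted effect of over 30% in size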). The essentials:
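p53RE-bla cells, seeded at 4,000 per well and rested 5 h at 37 C/5% CO2, received compounds in DMSO for 16 h at 37 C. CellTiter-Glo was then added, and luminescence was read after 30 min at room temperature to gauge cytotoxicity.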

Assay [4] is described as follows: qHTS assay for small molecules that induce genotoxicity in human embryonic kidney cells expressing luciferase-tagged ATAD5 - cell viability (AID 651634; calls by dose curve; also: nearly all actives have a fitted effect of over 25% in size). The procedure, abridged: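 Viability read: CellTiter-Fluor fluorescence, 30 min at 37C. Cells: HEK293T, luciferase-tagged ATAD5. Exposure: 15.5 hr, 37C, 5% CO2, compound or DMSO vehicle.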
Assay [5] can be described thus: qHTS assay for small molecule disruptors of the mitochondrial membrane potential - cell viability (AID 720634; calls by dose curve;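 also: human HepG2 liver cancer cells; series mostly up to about 83 µM; nearly all actives have a fitted effect of over 20% in size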). The procedure, abridged: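 HepG2, 1 hr compound, 37 C. ATP luminescence via CellTiter-Glo, 30 min RT, same well as m-MPI.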
The nature of assay [6]: qHTS assay for small molecule disruptors of the mitochondrial membrane potential (AID 720635). Also: potency is read from the fitted curve at half-maximal effect. The procedure, abridged:
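HepG2 cells (2,000/well) attached overnight at 37C, then took compound for 1 hr at 37C, 5% CO2. Mito-MPS dye was added for 30 min; fluorescence was read at 490/535 nm (monomers) and 540/590 nm (aggregates).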

A short description of assay [7]: qHTS assay to test for compound auto fluorescence at 590 nm (red) in HepG2 cells (AID 720674). The procedure, abridged:
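Rose Bengal sodium served as the red fluorophore standard. HepG2 monolayers (overnight attachment, MEM with 10% FBS) were exposed to test compounds for 1 hr at 37 C and read at Ex 540/Em 590 nm.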

The nature of assay [8]: qHTS assay to test for compound auto fluorescence at 535 nm (green) in HepG2 cells (AID 720675).
A short description of assay [9]: qHTS assay to test for compound auto fluorescence at 460 nm (blue) in HEK293 cells (AID 720678). The procedure, abridged:
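After cell attachment (4-5 hr, 37C), compounds were pinned onto HEK293 monolayers in 10% dialyzed FBS medium. The blue channel (405/460 nm) was read following overnight culture. Equivalency was calculated against triamterene.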

Assay [10] is described as follows: qHTS assay to test for compound auto fluorescence at 590 nm (red) in HEK293 cells (AID 720679). The procedure, abridged:
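Plates of HEK293 cells (10% dialyzed FBS) are treated with 23 nL compound or DMSO vehicle after a 4-5 hr attachment period, incubated overnight at 37C, and read for red fluorescence at 540/590nm.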

Assay [11] can be described thus: qHTS assay to test for compound auto fluorescence at 535 nm (green) in HEK293 cells (AID 720680).
Assay [12] can be described thus: qHTS assay to test for compound auto fluorescence at 460 nm (blue) in HEK293 cell free culture (AID 720681). The essentials:
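Test compounds were pinned into cell-free culture medium (DMEM with 10% FBS) and fluorescence was read directly at Ex/Em 405/460 nm. Signals were expressed as fluorescence equivalents of triamterene, with DMSO vehicle as control.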

Assay [13] is described as follows: qHTS assay to test for compound auto fluorescence at 535 nm (green) in HEK293 cell free culture (AID 720682). The procedure, abridged:
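Cell-free medium (DMEM, 10% FBS) receives compound or DMSO by pintool. Plate read directly at Ex 485/Em 535 nm. Signal converted to fluorescein equivalency.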

A short description of assay [14]: qHTS assay to test for compound auto fluorescence at 590 nm (red) in HEK293 cell free culture (AID 720683). The essentials: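 Tox21 10K library compounds were pinned into cell-free DMEM with 10% FBS and fluorescence was read at excitation 540 nm. Activity is expressed as Rose Bengal sodium equivalency.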
Assay [15] can be described thus: qHTS assay to test for compound auto fluorescence at 460 nm (blue) in HepG2 cell free culture (AID 720685). The procedure, abridged:
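Compound (23 nL) or DMSO pinned into cell-free MEM with 10% FBS; blue fluorescence read at 405/460 nm excitation/emission, expressed as auto-fluorescence equivalency to triamterene.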

Assay [16] in a line: qHTS assay to test for compound auto fluorescence at 535 nm (green) in HepG2 cell free culture (AID 720686).
Assay [17] in a line: qHTS assay to test for compound auto fluorescence at 460 nm (blue) in HepG2 cells (AID 720687). The essentials:
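Cells (2,000/well in MEM with 10% FBS) attached overnight at 37 C, then were exposed to compound or DMSO for 1 hr at 37 C, 5% CO2. Fluorescence read at Ex/Em 405/460 nm, expressed as triamterene-equivalent signal.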

For assay [18], the target named is Glucocorticoid receptor (Homo sapiens) (UniProt P04150). The assay can be described thus: qHTS assay to identify small molecule agonists of the glucocorticoid receptor (GR) signaling pathway (AID 720691; active = well fitted activation curve with a large enough effect in the signal ratio in the repeat runs, not every such curve was filed as active; the % refers to the signal ratio). The procedure, abridged:
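qHTS in GR-bla HeLa cells: 4 h settling at 37 C/5% CO2, 18 h compound incubation at 37 C, 2 h LiveBLAzer B/G FRET substrate at room temperature, fluorescence intensity measured.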

Assay [19] shares this target. The assay is described as follows: qHTS assay to identify small molecule antagonists of the glucocorticoid receptor (GR) signaling pathway (AID 720692; active = well fitted inhibition curve with a large enough effect in the signal ratio in the repeat runs, not every such curve was filed as active; the % refers to the signal ratio). The essentials:
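Inhibition of glucocorticoid signalling is measured in HeLa cells with a GRE-controlled beta-lactamase reporter; cells are co-treated with compound and 5 nM dexamethasone (final) for 18 h before FRET substrate readout.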

The nature of assay [20]: qHTS assay to test for compound auto fluorescence at 590 nm (red) in HepG2 cell free culture (AID 720684). The procedure, abridged:
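Red fluorescence (540 nm excitation, 590 nm emission) was measured after compound transfer into cell-free MEM supplemented with 10% FBS. Values are equivalencies against Rose Bengal sodium.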

Chain of Glucocorticoid receptor (Homo sapiens) (P04150 whole entry, looked up): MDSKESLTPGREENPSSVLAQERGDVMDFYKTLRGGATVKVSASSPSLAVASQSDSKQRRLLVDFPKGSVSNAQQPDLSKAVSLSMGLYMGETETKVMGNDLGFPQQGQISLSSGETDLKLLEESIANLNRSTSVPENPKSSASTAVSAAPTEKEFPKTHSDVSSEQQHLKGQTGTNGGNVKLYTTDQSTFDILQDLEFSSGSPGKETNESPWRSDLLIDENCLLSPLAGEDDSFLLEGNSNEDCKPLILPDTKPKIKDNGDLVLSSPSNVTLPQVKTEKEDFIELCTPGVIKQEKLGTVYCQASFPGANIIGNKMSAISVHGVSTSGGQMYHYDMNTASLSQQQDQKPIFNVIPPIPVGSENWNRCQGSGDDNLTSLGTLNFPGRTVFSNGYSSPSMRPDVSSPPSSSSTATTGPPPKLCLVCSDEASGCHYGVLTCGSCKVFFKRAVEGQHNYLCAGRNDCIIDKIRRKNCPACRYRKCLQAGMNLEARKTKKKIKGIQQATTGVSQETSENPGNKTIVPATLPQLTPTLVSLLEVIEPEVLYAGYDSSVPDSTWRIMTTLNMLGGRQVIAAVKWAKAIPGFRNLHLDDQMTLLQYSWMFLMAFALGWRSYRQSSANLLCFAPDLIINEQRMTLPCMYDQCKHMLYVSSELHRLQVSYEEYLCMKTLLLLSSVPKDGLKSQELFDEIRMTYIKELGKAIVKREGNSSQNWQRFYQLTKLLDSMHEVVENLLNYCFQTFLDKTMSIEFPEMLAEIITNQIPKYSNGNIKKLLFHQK

As for `CC(C)NC(=O)N1CC(=O)N(c2cc(Cl)cc(Cl)c2)C1=O`, the call in assay [1], in [2], in assay [3], in assay [4], in [7] and in assay [8] was inactive. Besides, the call in assay [9], in assay [10], in assay [11], in assay [12], in [13] and in [14] was inactive. The call in assay [15], in assay [16] and in assay [17] was inactive. In addition, the Potency result in assay [5] and in [6] was “inactive” each time.

Take `CC(C)N1C(=O)c2ccccc2NS1(=O)=O`: the call in assay [1], in [2], in assay [3], in assay [4], in assay [7] and in assay [8] was inactive. Besides, the compound was called inactive in assay [9], in assay [10], in assay [11], in assay [12], in assay [13] and in assay [14]. Also, the compound was called inactive in [15], in [16], in assay [17] and in assay [18]. The Potency entry in assay [5] and in assay [19] was “inactive” throughout. The Potency result in assay [6] is “inactive and 48.6 µM (active)”.

Regarding `c1ccc(-c2ccccc2)cc1`, the compound was classed as inactive in assay [1], in assay [2], in [3], in assay [4], in assay [7] and in assay [8]. Also, the compound was called inactive in assay [9], in assay [10], in [11], in assay [12], in assay [13] and in assay [14]. Also, the compound was classed as inactive in [20], in assay [15], in assay [16], in assay [17] and in [18]. Also, the Potency entry in assay [5], in assay [6] and in assay [19] was “inactive” in each case.

Consider `Cc1ccccc1O`, for which the result in assay [1], in assay [2], in assay [3], in assay [4], in assay [7] and in assay [8] was inactive. Also, the result in assay [9], in [10], in [11], in assay [12], in assay [13] and in [14] was inactive. The compound was called inactive in assay [15], in [16], in [17] and in assay [18]. The Potency result in [5], in assay [6] and in [19] was “inactive” in each case.

`c1ccc2c(c1)Oc1ccccc1O2`: the call in assay [1], in assay [2], in [3], in [4], in assay [7] and in assay [9] was inactive. Moreover, the result in assay [10], in [11], in [12], in assay [13], in [14] and in assay [20] was inactive. Also, the compound was called inactive in [15], in assay [16], in [17] and in [18]. The Potency entry in assay [5], in assay [6] and in [19] was “inactive” in each case.

For `C#CC(C)(C)NC(=O)c1cc(Cl)cc(Cl)c1`, the call in assay [1], in assay [2], in [3], in [4], in assay [7] and in assay [9] was inactive. For the same compound, the compound was classed as inactive in assay [10], in assay [11], in assay [12], in assay [13], in assay [14] and in assay [20]. Moreover, the compound was classed as inactive in [15], in assay [16], in [17] and in assay [18]. The Potency entry in assay [5], in [6] and in assay [19] was “inactive” each time.

Regarding `Clc1ccc(Cl)cc1`, the result in assay [1], in assay [2], in assay [3], in assay [4], in [7] and in [8] was inactive. Also, the compound was called inactive in assay [9], in assay [10], in [11], in [12], in [13] and in [14]. Further, the outcome in assay [20], in [15], in assay [16], in [17] and in assay [18] was inactive. In addition, the Potency result in assay [5], in assay [6] and in [19] was “inactive” each time.

In the case of `COCCl`, the compound was called inactive in assay [1], in assay [2], in assay [3], in assay [4], in assay [7] and in assay [8]. Besides, the result in [9], in assay [10], in assay [12], in assay [13], in [14] and in assay [20] was inactive. Further, the compound was classed as inactive in assay [15], in assay [16], in [17] and in [18]. Moreover, the Potency result in assay [5], in assay [6] and in [19] was “inactive” in each case.

These data come from PubChem BioAssay (Tox21).
